In PubChem BioAssay AID1159580 (chemical genetic matrix, 2015):
Where “and” joins values, the source holds several entries; their conditions need not be identical. Equal entries are not always repeated. Screen size: about 5,500 compounds; about 2,000 (36%) were called active. Another 18% or so got no clear call; they are omitted. No stated cut-off is given here; in the data, active means normalized growth mostly below about 0.91 (no sharp cut-off); inconclusive means no clear call, values can overlap the other calls; inactive means mostly above about 0.92. The list shows a part of the results.

Assay: chemical genetic growth profiling, strain panel (AID 1159580);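 further: tested at 20 µM; growth read once vehicle control cultures reached saturation at 30 °C; 1 = growth at the plate median or of vehicle wells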
Settings: S. cerevisiae deletion strains, growth OD

Measured: normalized growth

COc1ccc(-c2cc(=O)c3c(O)cc(O)cc3o2)cc1
active: locus YHR079C, strain IRE1, stronger effect = lower value 0.847 | locus YJR066W, strain TOR1, stronger effect = lower value 0.792
0.957 (inactive) and 0.879 (active): locus YJL095W, strain BCK1, stronger effect = lower value
1.01 (inactive) and 0.823 (active): locus YHR030C, strain SLT2, stronger effect = lower value
inactive: locus YAL013W, strain DEP1, stronger effect = lower value 1.01 | locus YAL021C, strain ccr4, stronger effect = lower value 0.967 | locus YAL026C, strain drs2, stronger effect = lower value 0.975 | locus YAL030W, strain snc1, stronger effect = lower value 1 | locus YBL061C, strain skt5, stronger effect = lower value 1 | locus YBR009C, strain hhf1, stronger effect = lower value 0.939 | locus YBR021W, strain FUR4, stronger effect = lower value 1.02 | locus YBR023C, strain chs3, stronger effect = lower value 0.961 | locus YBR171W, strain sec66, stronger effect = lower value 0.999 | locus YBR229C, strain ROT2, stronger effect = lower value 1 | locus YBR231C, strain swc5, stronger effect = lower value 0.981 | locus YBR279W, strain paf1, stronger effect = lower value 0.977 | locus YCL011C, strain gbp2, stronger effect = lower value 0.958 | locus YCL016C, strain dcc1, stronger effect = lower value 0.955 | locus YCL029C, strain bik1, stronger effect = lower value 0.976 | locus YCL069W, strain vba3, stronger effect = lower value 0.967 | locus YCR088W, strain abp1, stronger effect = lower value 0.987 | locus YDL005C, strain med2, stronger effect = lower value 1.02 | locus YDL035C, strain GPR1, stronger effect = lower value 1.03 | locus YDL040C, strain nat1, stronger effect = lower value 0.996 | locus YDL074C, strain BRE1, stronger effect = lower value 0.95 | locus YDL101C, strain DUN1, stronger effect = lower value 0.978 | locus YDL185W, strain tfp1, stronger effect = lower value 0.963 | locus YDL192W, strain arf1, stronger effect = lower value 0.989 | locus YDR001C, strain nth1, stronger effect = lower value 0.988 | locus YDR069C, strain doa4, stronger effect = lower value 1.02 | locus YDR101C, strain arx1, stronger effect = lower value 0.985 | locus YDR137W, strain rgp1, stronger effect = lower value 0.87 | locus YDR159W, strain sac3, stronger effect = lower value 0.996 | locus YDR162C, strain NBP2, stronger effect = lower value 0.999 | locus YDR195W, strain ref2 1.1 | locus YDR297W, strain sur2, stronger effect = lower value 0.994 | locus YDR318W, strain mcm21, stronger effect = lower value 0.982 | locus YDR334W, strain swr1, stronger effect = lower value 0.992 | locus YDR335W, strain msn5, stronger effect = lower value 0.978 | locus YDR388W, stronger effect = lower value 0.979 | locus YDR392W, strain spt3, stronger effect = lower value 0.804 | locus YDR502C, strain sam2, stronger effect = lower value 0.984 | locus YEL003W, strain gim4, stronger effect = lower value 0.963 | locus YEL037C, strain rad23, stronger effect = lower value 0.994 | locus YEL061C, strain CIN8 (second series), stronger effect = lower value 0.988 | locus YEL061C, strain CIN8, stronger effect = lower value 0.987 | locus YER015W, strain faa2, stronger effect = lower value 0.964 | locus YER016W, strain bim1, stronger effect = lower value 1.01 | locus YER110C, stronger effect = lower value 0.972 | locus YER111C, strain swi4, stronger effect = lower value 1.01 | locus YER155C, strain BEM2 (second series), stronger effect = lower value 0.966 | locus YER155C, strain BEM2, stronger effect = lower value 0.991 | locus YER167W, strain BCK2, stronger effect = lower value 1 | locus YFR010W, strain ubp6, stronger effect = lower value 1.01 | locus YGL078C, strain dbp3, stronger effect = lower value 0.978 | locus YGL086W, strain mad1, stronger effect = lower value 0.989 | locus YGL167C, strain pmr1, stronger effect = lower value 1.01 | locus YGL173C, strain kem1, stronger effect = lower value 1.01 | locus YGL227W, strain vid30, stronger effect = lower value 0.99 | locus YGL240W, strain doc1, stronger effect = lower value 0.975 | locus YGL248W, strain PDE1, stronger effect = lower value 0.984 | locus YGL253W, strain hxk2, stronger effect = lower value 0.964 | locus YGR135W, strain pre9, stronger effect = lower value 0.984 | locus YGR252W, strain gcn5, stronger effect = lower value 1.04 | locus YHR013C, strain ard1, stronger effect = lower value 1.06 | locus YHR027C, strain rpn1, stronger effect = lower value 1.01 | locus YHR079C, strain IRE1 (second series), stronger effect = lower value 0.971 | locus YHR094C, strain hxt1, stronger effect = lower value 0.992 | locus YHR129C, strain ARP1, stronger effect = lower value 0.998 | locus YHR142W, strain chs7, stronger effect = lower value 0.914 | locus YHR200W, strain rpn10, stronger effect = lower value 0.979 | locus YIL066C, strain RNR3, stronger effect = lower value 1.01 | locus YIL073C, strain SPO22, stronger effect = lower value 0.942 | locus YIL125W, strain kgd1, stronger effect = lower value 0.996 | locus YIR030C, strain dcg1, stronger effect = lower value 0.981 | locus YJL092W, strain hpr5, stronger effect = lower value 0.983 | locus YJL095W, strain BCK1 (second series), stronger effect = lower value 0.998 | locus YJL115W, strain asf1, stronger effect = lower value 1 | locus YJL129C, strain trk1, stronger effect = lower value 0.946 | locus YJL134W, strain LCB3, stronger effect = lower value 1 | locus YJL154C, strain vps35, stronger effect = lower value 0.999 | locus YJL164C, strain tpk1, stronger effect = lower value 0.931 | locus YJL166W, strain qcr8, stronger effect = lower value 0.965 | locus YJL168C, strain set2, stronger effect = lower value 0.999 | locus YJL187C, strain SWE1 (second series), stronger effect = lower value 0.979 | locus YJL187C, strain SWE1, stronger effect = lower value 1.01 | locus YJR043C, strain POL32, stronger effect = lower value 1.04
